Screens from PubChem.
The list is not random: actives were taken first. Their share in the collection is about 3.3%.
Hsp90 Hop PPI: changes Hsp90-Hop TPR2A binding signal, up or down. Potency, µM (top dose mostly 57 µM), inactives show top-dose activity change, negative = inhibition. AlphaScreen TPR2A-His6 binding biotin-Hsp90 C-terminal peptide. hit rate 0.44% among 71,000; active means well fitted curve in either direction with a large enough effect; inconclusive means small, poorly fitted or top-dose-only effect, or another doubt; further: potency means the concentration at half of the fitted maximal effect; on the % scale 0 is the no-effect control and ±100 the full control effect
TsaE inh: inhibitors of E. coli YjeE (TsaE). P0AF67. purified YjeE enzyme, qHTS inhibition assay. Potency, µM. hit rate 0.05% among 71,000. AID 605
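Fluorescence polarization of a BODIPY Texas Red–ADP probe (2 uM) bound to purified YjeE (10 uM) was read after 15 min room-temperature incubation with compounds. Loss of polarization marks inhibitors; ADP serves as titrated control.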
TSHR ag: agonists of human thyroid stimulating hormone receptor; AID 926; HEK293-CNG-TSHR cells (CNG channel as cAMP sensor), membrane potential dye, cAMP; Potency, µM (titrated, usually from 57.1 µM), inactives show top-dose activation, usual class: activators; hit rate 0.48% among 73,000; active means well fitted activation curve with a large enough effect in the main read-out, with a control signal flat, not every such curve was filed as active; inconclusive means small, poorly fitted or top-dose-only effect, or a change in a side signal; inactive means no such curve, though single readings can be large or run the other way; % of control where 0% means no effect;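 further: the control signal comes from parental cells without the receptor; potency means the concentration at half of the fitted maximal effect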
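cAMP rise detected as CNG-channel membrane depolarization by fluorescent dye (emission 590 nm), 30 min after compound, following 60 min dye loading containing 100 uM RO 20-1724 at room temperature. Cells: TSHR/CNG HEK 293, with parental CNG HEK 293 as control.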
BRCT PPI green: blocks human BRCA1 BRCT binding to phosphopeptide, green readout | Potency, µM (series often up to 76.9 µM), for the others: at the highest dose activity change, negative = inhibition, actives largely listed as inhibitors | BRCA1 BRCT-phosphopeptide binding, green fluorescence polarization | AID 875 | hit rate 0.05% among 75,000 | P38398;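 further: potency means the concentration at half of the fitted maximal effect; plate controls were peptide without protein for full effect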
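Fluorescence polarization: His-tagged BRCT (~35 kDa BRCA1 C-terminus, 250 nM) bound to 100 nM fluorescein-labeled phosphorylated 10-aa BACH1 peptide, pH 7.3 phosphate buffer with DTT and Tween 20. Compounds incubated 12 min at room temperature; inhibition read as lowered polarization.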
BRCT inh red: inhibitors of human BRCA1 BRCT-phosphoprotein interaction (red fluorophore). P38398. BRCT-phosphopeptide binding, red fluorescence polarization. Potency, µM (titrated, usually from 76.9 µM), inactives show top-dose activity change, negative = inhibition, actives largely listed as inhibitors. hit rate 0.03% among 75,000; further: on the % scale 0 is the no-effect control and ±100 the full control effect
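Fluorescence polarization: 100 nM His-tagged BRCA1 BRCT with 100 nM TAMRA-labelled phospho-BACH1 decapeptide, phosphate buffer pH 7.3 with 150 mM NaCl, DTT, 0.01% Tween 20; 12 min RT. Binding inhibition seen as FP decrease.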
HEK293 cAMP ctrl: counter-screen for TSHR agonists: cAMP increase in parental HEK293. hit rate 2.5% among 73,000. Potency, µM (top dose mostly 57.1 µM), for the others: top-dose activation, hits mostly activators. AID 938. parental HEK293 CNG cAMP sensor, membrane potential fluorescence; further: potency means the concentration at half of the fitted maximal effect; % of control where 0% means no effect; nearly all actives have a fitted effect of over 55% in size
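Counterscreen for endogenous-receptor signalling: CNG-channel HEK 293 cells report cAMP rise by membrane depolarization. After 60 min dye equilibration with 100 uM RO 20-1724, compounds incubated 30 min before bottom-read fluorescence at 590 nm.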
Numbers without * were called inactive; i = inactive; ? = inconclusive; nt = no result shown; ! = not confirmed by another sample; [ ] = dose if it differs, or a comment. Unless noted, the call rests on the fitted dose curve; in most records, active means well fitted curve in the direction sought with a large enough effect; inconclusive means small, poorly fitted or top-dose-only effect, or another doubt; inactive means no such curve, though single readings can be large; an effect the other way counts as inactive or inconclusive.

SMILES	Hsp90 Hop PPI	TsaE inh	TSHR ag	BRCT PPI green	BRCT inh red	HEK293 cAMP ctrl
O=C(O)c1nn(Cc2ccc(Cl)cc2Cl)c2ccccc12	1.0%	i	?	-1.7%	-3.0%	39.8µM*!
O=C1C[C@H]2OCCC=C3CN4CC[C@@]56c7ccccc7N1[C@@H]5[C@H]2[C@H]3C[C@@H]46	1.7%	i	1.8%	nt	nt	27.7%
CN(c1ccccc1)S(=O)(=O)c1cccc(C(=O)N2CCN(c3ccccn3)CC2)c1	-1.8%	i	?	-2.6%	-0.7%	15.8µM*
CCC(=O)c1cn(Cc2ccccc2C#N)c2ccccc12	9.3%	i	?	3.4%	1.7%	20µM*
C=C[C@@H]1C[C@@]1(C)[C@@H](NP(=O)(c1ccccc1)c1ccccc1)c1ccccc1	-1.5%	i	?	-2.0%	0.8%	5.01µM*
CN1[C@@H]2CC[C@H]1CC(O[C@@H](c1ccccc1)c1ccc(Cl)cc1)C2 (stereo partly specified)	-5.2%	?	?	5.5%	-0.1%	39.8µM*
CCN(CC)c1ncnc2c1ncn2[C@@H]1O[C@@H](COP(=O)(O)OP(=O)(O)C(Br)(Br)P(=O)(O)O)[C@H](O)[C@H]1O	0.5%	i	1.7%	-2.0%	1.0%	0.7%
c1cnc(N2CCCC3(CCNCC3)C2)nc1	-1.9%	i	2.2%	-2.3%	-0.9%	8.6%
N#Cc1ccccc1Cn1cc(C(=O)c2ccco2)c2ccccc21	-0.4%	i	?	-0.6%	-3.1%	15.8µM*
CCNC(=O)C1OC(n2cnc3c(N)ncnc32)C(O)C1O (stereo unspecified)	nt	nt	?	-2.5%	0.0%	0.631µM*
O=C(O)[C@H]1[C@H](C(=O)O)[C@H]2CC[C@@H]1O2	-5.8%	i	-77.3%	-2.0%	-3.8%	5.0%
c1ccc2c(c1)-c1cccc3c1c-2cc1ccccc13	5.01µM*	i	?	-2.5%	-0.6%	?
Cc1ccc(OP(=O)(Oc2ccc(C)cc2)Oc2ccc(C)cc2)cc1	15.8µM*	i	nt	1.5%	1.2%	46.2%
Cc1cccc(C2=NCC(=O)N(CC(=O)NCc3ccco3)c3sc4c(c32)CCCC4)c1	-16.0%	i	?	4.9%	-1.0%	?
C=C(C)[C@H]1Cc2c(ccc3c2O[C@H]2COc4cc(OC)c(OC)cc4[C@@H]2C3=O)O1	-24.8%	i	?	-3.2%	1.3%	?
c1ccc(N2CC3(CCNCC3)C2)cc1	-3.5%	i	?	-3.8%	0.9%	10µM*
O=C(NC[C@H]1CCCCN1)c1cc(OCC(F)(F)F)ccc1OCC(F)(F)F	-6.0%	i	?	-1.9%	-1.5%	3.98µM*!
CN1[C@@H]2CC(OC(=O)[C@@H](CO)c3ccccc3)C[C@@H]1[C@H]1O[C@H]12 (stereo partly specified)	3.9%[11 µM]	i	-2.0%[11.4 µM]	-2.5%[15.4 µM]	1.2%[15.4 µM]	1.2%[11.4 µM]
O=C1OC(=O)c2c(Cl)c(Cl)c(Cl)c(Cl)c21	1.4%	i	?	-1.2%	-1.0%	39.8µM*
CCCCn1c(C)c(C(=O)OCC)c2c(CN3CCOCC3)c(O)ccc21	-5.7%	i	?	-2.0%	1.3%	6.31µM*
OC[C@H]1CCCN2CCCC[C@@H]12	-7.3%	i	-1.3%	nt	nt	-2.3%
Cc1noc(C)c1C(=O)N1CCC2(CCCN(CC(C)C)C2)CC1	-11.3%	i	?	-2.7%	-1.5%	15.8µM*
CCC(=O)O[C@H]1CC[C@H]2[C@@H]3CCC4=CC(=O)CC[C@]4(C)[C@H]3CC[C@]12C	2.1%[26 µM]	i	?	-3.2%[34.4 µM]	-0.7%[34.4 µM]	15.8µM*
COc1ccc(C2=NCC(=O)N(CC(=O)NCc3ccco3)c3sc4c(c32)CCCC4)cc1	-15.9%	i	15.8µM*	2.0%	-1.2%	18.8%
CN(CC1COc2ccccc2O1)c1nc(-c2cccnc2)nc2ccccc12 (stereo unspecified)	2.5%	i	?	2.9%	-5.1%	25.1µM*
SMILES	Hsp90 Hop PPI	TsaE inh	TSHR ag	BRCT PPI green	BRCT inh red	HEK293 cAMP ctrl
CC[C@H]1CN2CC[C@@H]1C[C@@H]2[C@H](O)c1ccnc2ccccc12	-3.6%	i	1.1%	nt	nt	0.1%
CC(C)(C)c1cc(C=C(C#N)C#N)cc(C(C)(C)C)c1O	-18.0%	i	?	-3.5%	-2.6%	0.794µM*
O=c1ccc2cc(O[C@@H]3O[C@@H](CO)[C@@H](O)[C@@H](O)[C@H]3O)c(O)cc2o1	-4.0%	i	-0.7%	nt	nt	-0.5%
CCOC(=O)c1c(C)n(Cc2ccco2)c2ccc(O)cc12	-6.1%	i	7.0%	1.1%	0.7%	21.2%
CCCCNC(=O)n1c(NC(=O)OC)nc2ccccc21	0.0%	i	?	-1.7%	0.5%	?
CC(C)Nc1ccc(Nc2ccccc2)cc1	?	100µM*	?	3.4%	0.3%	9.1%
O=C(c1ccco1)N1CCN(Cc2ccccc2C(F)(F)F)CC1	-6.2%[11 µM]	i	?	2.1%	-0.6%	3.98µM*
CSc1nc2ccccc2n1C(=O)Oc1ccccc1	-3.1%	i	?	0.8%	0.1%	25.1µM*
N#CS.N=C=S.N=C=S.[Cu].[NH2-].[NH2-].[NH2-].[NH2-].c1ccc2ncccc2c1	-0.1%[11 µM]	i	?	-1.1%[15.4 µM]	-0.1%[15.4 µM]	?
O=c1cccc2n1C[C@H]1C[C@@H]2CN(CCO)C1	6.3%	i	-0.1%	nt	nt	-1.2%
N#Cc1ccccc1Cn1cc(C(=O)C2CC2)c2ccccc21	9.9%	i	?	0.0%	-0.3%	?
COc1cc(C=C(C#N)C#N)cc(O)c1O	?	i	-6.7%	5.0%	-1.5%	-10.6%
O=S(=O)(NCCO)c1cc[c]([Sb](=[O])([OH])[OH])cc1	-2.4%[11 µM]	i	4.7%[11.4 µM]	-0.1%[15.4 µM]	3.0%[15.4 µM]	-6.8%[11.4 µM]
O=C1NCN(c2ccccc2)C12CCN(C[C@H]1COc3ccccc3O1)CC2	-4.9%	i	?	-3.1%	-1.4%	?
CN(C)c1ccc(N=Nc2ccccc2)cc1	12.6µM*	i	?	0.1%	-0.6%	-27.0%
C=C(CC1(C(C)NP(=O)(c2ccccc2)c2ccccc2)CC1)c1ccccc1 (stereo unspecified)	-8.6%	i	?	-2.4%	-2.7%	15.8µM*
CN[C@H]1[C@H]2[C@H]3CCN2C[C@@H]1O3	0.4%	i	4.7%	nt	nt	-0.2%
c1cc(N2CCCC3(CCNCC3)C2)ccn1	-3.6%	i	?	-6.5%	-0.1%	2.51µM*
Nc1ccccc1O.O.O=C(O)[C@H]1[O][Sb][O][C@H]1C(=O)O	-4.3%[11 µM]	i	0.1%[11.4 µM]	0.4%[15.4 µM]	-1.4%[15.4 µM]	-7.4%[11.4 µM]
C=CCOC(=O)COc1cc(C)cc2oc(=O)c3c(c12)CCC3	4.8%	i	?	2.9%	-1.1%	5.01µM*
